Measurements reported in PubChem BioAssay (NCI).
The panel holds about 83,000 compounds, 20% with a hit somewhere; the sample as a whole holds those more often.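 A percent growth of 40 corresponds to 60% growth inhibition; 0 means no net growth; -100 means all cells died. Active threshold: below 10.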 Activity calls are given as the source filed them.

Columns and labels:
Test in all cases: NCI-60 one-dose screen, 48 h (100 = growth as untreated, 0 = no growth, -100 = all killed)
SK-MEL-2 melanoma = details: 10 µM unless noted
SN12C renal = details: 10 µM unless noted
UO-31 renal = details: 10 µM unless noted
TK-10 renal = details: 10 µM unless noted
ACHN renal = details: 10 µM unless noted
CAKI-1 renal = details: 10 µM unless noted
A498 renal = details: 10 µM unless noted
MOLT-4 leukemia = details: 10 µM unless noted
SR leukemia = details: 10 µM unless noted
RPMI-8226 leukemia = details: 10 µM unless noted
OVCAR-8 ovarian = details: 10 µM unless noted
OVCAR-5 ovarian = details: 10 µM unless noted
OVCAR-4 ovarian = details: 10 µM unless noted
SK-OV-3 ovarian = details: 10 µM unless noted
IGROV1 ovarian = details: 10 µM unless noted
OVCAR-3 ovarian = details: 10 µM unless noted
HS 578T breast = details: 10 µM
CCRF-CEM leukemia = details: 10 µM unless noted
NCI/ADR-RES ovarian = details: 10 µM unless noted
EKVX NSCLC = details: 10 µM unless noted

Measured: growth

Cc1ccc(N2C3c4ccccc4N(S(=O)(=O)c4ccc(C)cc4)C2c2ccccc2N3S(=O)(=O)c2ccc(C)cc2)cc1
inactive: SK-MEL-2 melanoma 111% | SN12C renal 94.9% | UO-31 renal 91.1% | TK-10 renal 128% | ACHN renal 95.2% | CAKI-1 renal 100% | A498 renal 97% | MOLT-4 leukemia 93.5% | SR leukemia 96% | RPMI-8226 leukemia 93.1% | OVCAR-8 ovarian 88.9% | OVCAR-5 ovarian 105% | OVCAR-4 ovarian 93.9% | SK-OV-3 ovarian 106% | IGROV1 ovarian 107% | OVCAR-3 ovarian 107% | HS 578T breast 99.5%

COc1ccc(-c2nsc3c2NC(=O)CC3c2ccc3c(c2)OCO3)cc1 (configuration not stated)
active: CCRF-CEM leukemia 3.82% | SR leukemia -21.6% | RPMI-8226 leukemia 2.77% | OVCAR-3 ovarian -26.3%
inactive: SK-MEL-2 melanoma 26.4% | SN12C renal 55.8% | UO-31 renal 33.6% | TK-10 renal 32.3% | ACHN renal 50.3% | CAKI-1 renal 26.1% | MOLT-4 leukemia 18.4% | OVCAR-8 ovarian 26.2% | OVCAR-5 ovarian 48.6% | OVCAR-4 ovarian 66.8% | SK-OV-3 ovarian 24.4% | IGROV1 ovarian 19.7% | HS 578T breast 17.6% | NCI/ADR-RES ovarian 13.9%

CCOc1cccc(/C=N/NC(=O)Cc2ccc(Nc3ccnc(C(F)(F)F)c3)cc2)c1O
inactive: EKVX NSCLC 20.4% | SN12C renal 43% | TK-10 renal 47.1% | CAKI-1 renal 36.8% | A498 renal 91.9% | MOLT-4 leukemia 40.6% | OVCAR-8 ovarian 16.7% | OVCAR-5 ovarian 19.6% | OVCAR-4 ovarian 22% | SK-OV-3 ovarian 20% | IGROV1 ovarian 11.3% | OVCAR-3 ovarian 39.7% | HS 578T breast 76.4% | NCI/ADR-RES ovarian 48%
active: UO-31 renal 3.59% | ACHN renal 6.94% | CCRF-CEM leukemia -21.7% | RPMI-8226 leukemia 4.35%

O=C(Nc1ccccc1)C(CCCCN1C(=O)c2ccccc2C1=O)N1C(=O)c2ccccc2C1=O (configuration not stated)
inactive: EKVX NSCLC 105% | SN12C renal 102% | UO-31 renal 84.3% | TK-10 renal 105% | ACHN renal 103% | CAKI-1 renal 105% | A498 renal 99.1% | CCRF-CEM leukemia 100% | MOLT-4 leukemia 96.5% | SR leukemia 92.7% | RPMI-8226 leukemia 86.2% | OVCAR-8 ovarian 103% | OVCAR-4 ovarian 106% | SK-OV-3 ovarian 107% | IGROV1 ovarian 110% | OVCAR-3 ovarian 107% | HS 578T breast 106% | NCI/ADR-RES ovarian 98.6%

CC1=NN(c2cccc(S(N)(=O)=O)c2)C(=O)C1
inactive: EKVX NSCLC 91.2% | SN12C renal 90.9% | UO-31 renal 77.1% | TK-10 renal 97.8% | ACHN renal 99.6% | CAKI-1 renal 51% | A498 renal 88.6% | CCRF-CEM leukemia 79.6% | MOLT-4 leukemia 99.7% | SR leukemia 107% | RPMI-8226 leukemia 271% | OVCAR-8 ovarian 107% | OVCAR-5 ovarian 89.9% | OVCAR-4 ovarian 99.4% | SK-OV-3 ovarian 91.3% | OVCAR-3 ovarian 96.3% | HS 578T breast 86.6% | NCI/ADR-RES ovarian 95.2%

CN(C)c1ccc(C(c2ccccc2)c2ccc(N(C)C)cc2)cc1
inactive: SK-MEL-2 melanoma 89.1% | SN12C renal 92.6% | TK-10 renal 122% | ACHN renal 97.9% | CAKI-1 renal 93.1% | A498 renal 107% | CCRF-CEM leukemia 99.2% | SR leukemia 68.2% | RPMI-8226 leukemia 57.4% | OVCAR-5 ovarian 94% | OVCAR-4 ovarian 99.8% | SK-OV-3 ovarian 106% | IGROV1 ovarian 113% | OVCAR-3 ovarian 94.9% | HS 578T breast 98.8% | NCI/ADR-RES ovarian 85%

O=C(C(Br)C(Br)c1ccccc1)C(Br)C(Br)c1ccccc1 (configuration not stated)
active: SK-MEL-2 melanoma -28.7% | UO-31 renal -96.6% | TK-10 renal -87.9% | ACHN renal -96% | CCRF-CEM leukemia -43.8% | MOLT-4 leukemia -43.4% | SR leukemia -44.9% | RPMI-8226 leukemia -36.6% | OVCAR-8 ovarian -10.8% | OVCAR-5 ovarian -57.4% | IGROV1 ovarian -49.5% | OVCAR-3 ovarian -79.9%
inactive: A498 renal 84.6% | OVCAR-4 ovarian 34.9% | SK-OV-3 ovarian 83.1% | HS 578T breast 39.4% | NCI/ADR-RES ovarian 17.1%

COc1cc2c(cc1OC)C(=O)OC2
inactive: EKVX NSCLC 108% | SN12C renal 99.8% | UO-31 renal 101% | TK-10 renal 123% | ACHN renal 103% | CAKI-1 renal 55.6% | A498 renal 109% | CCRF-CEM leukemia 124% | MOLT-4 leukemia 104% | SR leukemia 106% | RPMI-8226 leukemia 367% | OVCAR-8 ovarian 101% | OVCAR-5 ovarian 100% | OVCAR-4 ovarian 108% | SK-OV-3 ovarian 124% | OVCAR-3 ovarian 110% | HS 578T breast 109% | NCI/ADR-RES ovarian 119%

O=C1OCC2=C1C(c1cccc(Br)c1)c1cc3c(cc1N2CCO)OCCO3 (configuration not stated)
active: A498 renal -11% | OVCAR-8 ovarian 9.03% | OVCAR-3 ovarian -61.5% | HS 578T breast 8.74% | NCI/ADR-RES ovarian 8.43%
inactive: EKVX NSCLC 44.1% | SN12C renal 26.7% | UO-31 renal 18.1% | TK-10 renal 62.7% | ACHN renal 33.8% | CAKI-1 renal 15% | MOLT-4 leukemia 20.5% | SR leukemia 29.8% | RPMI-8226 leukemia 21.4% | OVCAR-5 ovarian 39.5% | OVCAR-4 ovarian 53.4% | SK-OV-3 ovarian 32.3% | IGROV1 ovarian 18.3%

O=C(Cc1ccc(Nc2ccnc(C(F)(F)F)c2)cc1)N/N=C/c1ccccc1O
inactive: EKVX NSCLC 25.7% | SN12C renal 36.1% | TK-10 renal 22.7% | CAKI-1 renal 32.3% | A498 renal 145% | MOLT-4 leukemia 64.4% | SR leukemia 98.2% | RPMI-8226 leukemia 29.6% | OVCAR-8 ovarian 25.6% | OVCAR-5 ovarian 28.1% | OVCAR-4 ovarian 18.4% | SK-OV-3 ovarian 17.1% | IGROV1 ovarian 18.8% | OVCAR-3 ovarian 40.8% | HS 578T breast 102% | NCI/ADR-RES ovarian 23.8%
active: UO-31 renal 0.112% | ACHN renal 4.09%

Nc1ccc(C(OC(=O)c2cc3ccccc3c(Cc3c(O)c(C(=O)OC(c4ccc(N)cc4)(c4ccc(N)cc4)c4ccc(N)cc4)cc4ccccc34)c2O)(c2ccc(N)cc2)c2ccc(N)cc2)cc1
inactive: TK-10 renal 44.6% | ACHN renal 47.5% | CAKI-1 renal 11.3% | MOLT-4 leukemia 21% | SR leukemia 13.1% | OVCAR-8 ovarian 13.5% | OVCAR-5 ovarian 38.8% | SK-OV-3 ovarian 15.7% | IGROV1 ovarian 47.4% | NCI/ADR-RES ovarian 57.1%
active: SK-MEL-2 melanoma -17.2% | SN12C renal -2.33% | A498 renal -3.31% | RPMI-8226 leukemia 2.08% | OVCAR-3 ovarian -14.3% | HS 578T breast -18.4%

COCCOCCOCc1n(Cc2ccc3ccccc3n2)c2ccccc2[n+]1Cc1ccc2ccccc2c1
inactive: EKVX NSCLC 31% | UO-31 renal 79.2% | ACHN renal 71.1% | OVCAR-5 ovarian 14.7% | HS 578T breast 20.3% | NCI/ADR-RES ovarian 98.9%
active: SN12C renal 5.5% | TK-10 renal -8.46% | A498 renal -15.8% | CCRF-CEM leukemia 1.17% | MOLT-4 leukemia -20.5% | SR leukemia -37.1% | RPMI-8226 leukemia -30.3% | OVCAR-8 ovarian 9.25% | OVCAR-4 ovarian 9.99% | SK-OV-3 ovarian -6.91% | IGROV1 ovarian -9.44% | OVCAR-3 ovarian 1.01%

O=NN(CC(=O)NNc1ccccc1)CC(=O)NNc1ccccc1
inactive: SK-MEL-2 melanoma 77.7% | UO-31 renal 22% | TK-10 renal 84.3% | ACHN renal 46.4% | CAKI-1 renal 36% | A498 renal 107% | CCRF-CEM leukemia 30.7% | MOLT-4 leukemia 42.2% | SR leukemia 74.3% | RPMI-8226 leukemia 55.4% | OVCAR-8 ovarian 67.7% | OVCAR-5 ovarian 74.5% | OVCAR-4 ovarian 70.8% | SK-OV-3 ovarian 101% | OVCAR-3 ovarian 86.9% | HS 578T breast 94.2% | NCI/ADR-RES ovarian 40.7%

O=C1OCC2=C1C(c1ccc(Cl)c(Cl)c1)c1cc3c(cc1N2CCO)CCC3 (configuration not stated)
active: A498 renal -0.897% | OVCAR-3 ovarian -42% | HS 578T breast 5.2% | NCI/ADR-RES ovarian 4.51%
inactive: EKVX NSCLC 40.2% | SN12C renal 31.4% | UO-31 renal 26.3% | TK-10 renal 50.7% | ACHN renal 32.8% | CAKI-1 renal 35.7% | CCRF-CEM leukemia 10.6% | MOLT-4 leukemia 18.9% | SR leukemia 33.7% | RPMI-8226 leukemia 22% | OVCAR-8 ovarian 23.5% | OVCAR-5 ovarian 35.3% | OVCAR-4 ovarian 50% | SK-OV-3 ovarian 38.6% | IGROV1 ovarian 30.1%

CCSc1ccc([C@@H]2[C@@H](N)C(=O)N2c2cc(OC)c(OC)c(OC)c2)cc1
inactive: EKVX NSCLC 41% | SN12C renal 49.6% | UO-31 renal 49.4% | TK-10 renal 58.9% | ACHN renal 50.7% | CCRF-CEM leukemia 11.6% | MOLT-4 leukemia 13.1% | SR leukemia 14.4% | RPMI-8226 leukemia 18% | OVCAR-8 ovarian 32.4% | OVCAR-5 ovarian 42.7% | OVCAR-4 ovarian 54.4% | SK-OV-3 ovarian 44% | IGROV1 ovarian 47.9% | HS 578T breast 34.5%
active: A498 renal 3.94% | OVCAR-3 ovarian -23.8% | NCI/ADR-RES ovarian 3.99%

CS(=O)(=O)Nc1cc(-c2cc3ncc(C#N)c(Nc4ccc(Oc5ccccc5)c(Cl)c4)c3s2)cnc1Cl
inactive: EKVX NSCLC 58.1% | SN12C renal 45.7% | UO-31 renal 22.6% | TK-10 renal 45.4% | ACHN renal 39.2% | CAKI-1 renal 19.4% | CCRF-CEM leukemia 38.3% | MOLT-4 leukemia 36.9% | SR leukemia 20.5% | RPMI-8226 leukemia 62.7% | OVCAR-8 ovarian 50.6% | OVCAR-5 ovarian 75.9% | OVCAR-4 ovarian 57.6% | SK-OV-3 ovarian 43.4% | IGROV1 ovarian 11% | OVCAR-3 ovarian 50.7% | NCI/ADR-RES ovarian 72.2%
active: A498 renal -15.2%
